Where “and” joins values, the source holds several entries; their conditions need not be identical. Identical values can stand only once. The panel holds about 83,000 compounds, 20% with a hit somewhere; the sample as a whole holds those more often.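 Testing used 96-well plates and a 48-hour single-concentration exposure. Example: -40 means 40% of the starting cells died.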 Calls of active or inactive are those of the source. The calls were made as follows: active = growth percent below 10; inactive = the rest.
Key:
Test in all cases: NCI-60 one-dose screen, 48 h (100 = growth as untreated, 0 = no growth, -100 = all killed)
Conditions in all cases: 10 µM unless noted
SK-MEL-2 melanoma = system: SK-MEL-2 melanoma
EKVX NSCLC = system: EKVX NSCLC
SN12C renal = system: SN12C renal
TK-10 renal = system: TK-10 renal
ACHN renal = system: ACHN renal
CAKI-1 renal = system: CAKI-1 renal
A498 renal = system: A498 renal
CCRF-CEM leukemia = system: CCRF-CEM leukemia
MOLT-4 leukemia = system: MOLT-4 leukemia
UO-31 renal = system: UO-31 renal

Measured: growth

Nc1cccc(-n2c(COc3ccc(I)cc3)nc3ccccc32)c1
inactive: SK-MEL-2 melanoma 82.5% and 105% | EKVX NSCLC 70.4% and 102% | SN12C renal 90.2% and 103% | TK-10 renal 112% and 98.6% | ACHN renal 81.9% and 103% | CAKI-1 renal 56.8% and 97.2% | A498 renal 112% and 132% | CCRF-CEM leukemia 82.8% and 99.3% | MOLT-4 leukemia 71.5% and 99.8%

CC1=C(C)C(=O)C(NCCN2CCOCC2)=C(Br)C1=O
active: CCRF-CEM leukemia -21% | MOLT-4 leukemia 0.284%
inactive: SK-MEL-2 melanoma 68.9% | EKVX NSCLC 46.4% | SN12C renal 52% | UO-31 renal 44.7% | ACHN renal 62.3% | CAKI-1 renal 45.3% | A498 renal 124%

Cc1[nH]nc2ccc3nc(-c4cnn(CCO)c4)c4c(c3c12)CCCC4
inactive: SK-MEL-2 melanoma 21.1% | EKVX NSCLC 27.2% | SN12C renal 32.3% | TK-10 renal 21.1% | ACHN renal 21.4% | CCRF-CEM leukemia 28.7% | MOLT-4 leukemia 34%
active: CAKI-1 renal 4.55% | A498 renal -7.65%

O=C(CSc1nnc(-c2ccc(-c3nc4ccc(Cl)cc4[nH]3)cc2)o1)Nc1ccc(Br)cc1
inactive: EKVX NSCLC 41.9% | TK-10 renal 75.9% | A498 renal 162% | MOLT-4 leukemia 13.9%
active: SK-MEL-2 melanoma 5.03% | SN12C renal -22.3% | ACHN renal -69.1% | CAKI-1 renal -25.1% | CCRF-CEM leukemia 9.42%

Cc1nn(-c2ccccc2)c2nc(C)n(CC(=O)N/N=C/c3ccccc3O)c(=O)c12
inactive: SK-MEL-2 melanoma 38.1% | EKVX NSCLC 13% | SN12C renal 30% | UO-31 renal 13.2% | ACHN renal 14.6% | CAKI-1 renal 22.6% | A498 renal 97% | CCRF-CEM leukemia 25.7% | MOLT-4 leukemia 22.8%

O=C(CSc1nnc(-c2ccc(-c3nc4ccccc4[nH]3)cc2)o1)Nc1ccc(Cl)cc1
active: ACHN renal -86.8% | MOLT-4 leukemia 6.05%
inactive: SK-MEL-2 melanoma 70.6% | EKVX NSCLC 16.2% | SN12C renal 19.6% | UO-31 renal 57.8% | CAKI-1 renal 17.1% | A498 renal 132% | CCRF-CEM leukemia 32.5%

N#C/C(=C1/C(=O)Nc2ccccc21)c1nnc(NC(=O)c2ccc(-n3c(=O)[nH]c4ccccc4c3=O)cc2)s1
inactive: SK-MEL-2 melanoma 57.7% | EKVX NSCLC 38.9% | SN12C renal 33.1% | TK-10 renal 84.3% | ACHN renal 28.2% | CAKI-1 renal 49.2% | A498 renal 133%
active: CCRF-CEM leukemia 7.74% | MOLT-4 leukemia 0.108%

CN(C)c1nc(NCCNS(=O)(=O)c2ccc(C(=O)/C=C/c3ccc(C(F)(F)F)cc3)cc2)nc(N2CCOCC2)n1
inactive: SK-MEL-2 melanoma 74.8% | EKVX NSCLC 37.1% | SN12C renal 39.9%
active: UO-31 renal -61.9% | ACHN renal -33.2% | CAKI-1 renal -32.7% | CCRF-CEM leukemia -29% | MOLT-4 leukemia -19.1%

COc1cc(C2CC(c3cc(OC)c(OC)c(OC)c3)=Nc3c(N)nc(N)nc3N2)ccc1Oc1nc(Nc2ccc(F)cc2)nc(N(C)C)n1 (centres undefined)
inactive: SK-MEL-2 melanoma 82.7% | EKVX NSCLC 67.5% | SN12C renal 78.5% | TK-10 renal 99.8% | ACHN renal 68.1% | CAKI-1 renal 52.3% | A498 renal 118% | CCRF-CEM leukemia 26.7%
active: MOLT-4 leukemia 6.97%

O=c1[nH]c2ccccc2cc1CSc1ccccc1Nc1nccc(-c2ccc3c(c2)OCO3)n1
inactive: SK-MEL-2 melanoma 96.7% | EKVX NSCLC 86.6% | SN12C renal 57% | TK-10 renal 107% | ACHN renal 51.6% | CAKI-1 renal 16% | A498 renal 126% | CCRF-CEM leukemia 101% | MOLT-4 leukemia 93.6%

COc1ccc(-c2nc3ccccc3n2CC(=O)N=Nc2c(O)[nH]c3ccc(OC)cc23)cc1
inactive: SK-MEL-2 melanoma 23.9% | EKVX NSCLC 77.8% | SN12C renal 58.7% | TK-10 renal 43.8% | ACHN renal 10.1% | A498 renal 88.3% | CCRF-CEM leukemia 62.9% | MOLT-4 leukemia 35.8%
active: CAKI-1 renal -53.5%

CN(C)c1nc(NCCNS(=O)(=O)c2ccc(C3=Nc4c(N)nc(N)nc4NC(c4ccc(Cl)cc4)C3)cc2)nc(N2CCOCC2)n1 (centres undefined)
inactive: SK-MEL-2 melanoma 98.5% | EKVX NSCLC 37.6% | SN12C renal 37% | TK-10 renal 86.8% | ACHN renal 69.2% | CAKI-1 renal 41.7% | A498 renal 108% | CCRF-CEM leukemia 17.3% | MOLT-4 leukemia 13.9%

CC1CCc2c(sc3nc(SCC(=O)c4cccc([N+](=O)[O-])c4)n(-c4ccccc4)c(=O)c23)C1 (centres undefined)
inactive: SK-MEL-2 melanoma 94.6% | EKVX NSCLC 88% | SN12C renal 57.1% | TK-10 renal 72.3% | ACHN renal 31.3% | CAKI-1 renal 12.4% | A498 renal 115% | CCRF-CEM leukemia 61.8% | MOLT-4 leukemia 60.2%

CCCSc1nnc(-c2c(C)nc3sccn23)o1
inactive: SK-MEL-2 melanoma 104% | EKVX NSCLC 66.8% | SN12C renal 87.1% | TK-10 renal 113% | ACHN renal 84.9% | CAKI-1 renal 79.4% | A498 renal 92.3% | CCRF-CEM leukemia 86.3% | MOLT-4 leukemia 94.4%

COC(=O)c1cc(C(C)=O)n2c3ccccc3c3ccccc3c12
inactive: SK-MEL-2 melanoma 99.2% | EKVX NSCLC 69.5% | SN12C renal 75.6% | TK-10 renal 74.3% | ACHN renal 36.4% | CAKI-1 renal 44.5% | A498 renal 121% | CCRF-CEM leukemia 85.2% | MOLT-4 leukemia 73.3%

C[C@H](NC(=O)c1ccc2c(-c3ccc(C(F)(F)F)cc3)cccc2c1)c1ccccn1
inactive: SK-MEL-2 melanoma 67.2% | EKVX NSCLC 22.8% | SN12C renal 42% | TK-10 renal 42.6% | ACHN renal 41.1% | CAKI-1 renal 38.8% | A498 renal 72.5% | CCRF-CEM leukemia 38.6% | MOLT-4 leukemia 19.4%

COc1nc(N)ncc1-c1ccc2ncnc(N3CCc4cc(F)c(Cl)cc43)c2c1
active: SN12C renal -40.9% | TK-10 renal -50% | ACHN renal -84.7% | CAKI-1 renal 4.22% | A498 renal -15.6%
inactive: SK-MEL-2 melanoma 25.7% | EKVX NSCLC 24.2% | CCRF-CEM leukemia 61.6% | MOLT-4 leukemia 62.9%

c1ccc(CSc2nnc(-c3ccc4nc(-c5ccccc5)[nH]c4c3)o2)cc1
active: SN12C renal -48.3% | TK-10 renal -2.54% | ACHN renal 1.16% | CAKI-1 renal -44.9% | A498 renal -8.46%
inactive: SK-MEL-2 melanoma 57.5% | EKVX NSCLC 57.3% | CCRF-CEM leukemia 73.8% | MOLT-4 leukemia 58.2%

CCCCCCCCc1ccc(C(=O)Nc2ccc(C)cc2C(=O)O)cc1
inactive: SK-MEL-2 melanoma 94.8% | EKVX NSCLC 77.5% | SN12C renal 89.5% | TK-10 renal 103% | ACHN renal 69.4% | CAKI-1 renal 85.4% | A498 renal 109% | CCRF-CEM leukemia 53.9% | MOLT-4 leukemia 75.3%

O=C(CSc1nc2sc3c(c2c(=O)n1-c1ccc(Cl)cc1)CCCC3)NNC(=O)c1ccc(Br)cc1
inactive: SK-MEL-2 melanoma 99.1% | EKVX NSCLC 60.9% | SN12C renal 46% | TK-10 renal 139% | ACHN renal 91.2% | CAKI-1 renal 71.4% | A498 renal 127% | CCRF-CEM leukemia 61.2% | MOLT-4 leukemia 73.2%

CN1CCN(C(=O)Oc2cc3c(c4ccccc24)[C@H](CCl)CN3C(=O)c2cc3cc(OCCCN4CCC4)ccc3[nH]2)[C@H]2CSSC[C@H]21
active: SK-MEL-2 melanoma -92.7% | EKVX NSCLC -38.3% | SN12C renal -7.03% | TK-10 renal 4.65% | ACHN renal -11.6% | CAKI-1 renal 6.04% | A498 renal -17.6% | CCRF-CEM leukemia -25.8% | MOLT-4 leukemia -11.6%

CC[C@]12C=CCN3CC[C@@]4(c5ccc(OC)cc5N(C)[C@H]4[C@@](O)(C(=O)OC)[C@@H]1OC(=O)CCC[P+](c1ccc(OC)cc1)(c1ccc(OC)cc1)c1ccc(OC)cc1)[C@@H]32
active: SK-MEL-2 melanoma -90.6% | EKVX NSCLC -85% | SN12C renal -93.4% | UO-31 renal -56.8% | ACHN renal -95.8% | CAKI-1 renal -93.4% | CCRF-CEM leukemia -71.2% | MOLT-4 leukemia -36.7%

CC[C@]12C=CCN3CC[C@@]4(c5ccc(OC)cc5N(C)[C@H]4[C@@](O)(C(=O)OC)[C@@H]1OC(=O)CCCC[P+](c1ccc(F)cc1)(c1ccc(F)cc1)c1ccc(F)cc1)[C@@H]32
active: SK-MEL-2 melanoma -54%
inactive: EKVX NSCLC 53% | SN12C renal 10.6% | TK-10 renal 70.2% | ACHN renal 103% | CAKI-1 renal 73.2% | A498 renal 99.2% | CCRF-CEM leukemia 19.9% | MOLT-4 leukemia 29.1%

Cc1ccc2c(c1)nc(-c1ccccc1)n2CC(=O)N=Nc1c(O)[nH]c2ccc(Cl)cc12
active: SK-MEL-2 melanoma -75.4% | EKVX NSCLC -31.9% | SN12C renal -77.9% | UO-31 renal -89.6% | ACHN renal -89.5% | CAKI-1 renal -42.6% | A498 renal -71.1% | CCRF-CEM leukemia 4.22% | MOLT-4 leukemia -20.3%

O=[N+]([O-])c1cccc(-c2nnc3c(/C=C/c4ccc(F)cc4)nc4ccccc4n23)c1
inactive: SK-MEL-2 melanoma 97.7% | EKVX NSCLC 96.2% | SN12C renal 88% | UO-31 renal 78.3% | ACHN renal 93.8% | CAKI-1 renal 88.8% | A498 renal 102% | CCRF-CEM leukemia 102% | MOLT-4 leukemia 90.7%

COc1ccc(C(=O)C[n+]2cccc3c4ccccc4ccc32)cc1
inactive: SK-MEL-2 melanoma 56.3% | EKVX NSCLC 43.2% | SN12C renal 17.4% | TK-10 renal 73.6% | ACHN renal 79% | CAKI-1 renal 79% | A498 renal 102% | CCRF-CEM leukemia 52.5% | MOLT-4 leukemia 32%

N#C/C(=C/c1ccc([N+](=O)[O-])cc1)c1nnc(NC(=O)c2ccc(-n3c(=O)[nH]c4ccccc4c3=O)cc2)s1
inactive: SK-MEL-2 melanoma 103% | EKVX NSCLC 93.9% | SN12C renal 94% | UO-31 renal 75.6% | ACHN renal 96.3% | CAKI-1 renal 92% | CCRF-CEM leukemia 97.8% | MOLT-4 leukemia 98.5%

CCOC(=O)/C(F)=C/C1CC1CCc1ccc(OCC)cc1 (centres undefined)
inactive: SK-MEL-2 melanoma 102% | EKVX NSCLC 47.7% | SN12C renal 44.9% | TK-10 renal 98.2% | ACHN renal 75.1% | CAKI-1 renal 86.1% | A498 renal 102% | CCRF-CEM leukemia 106% | MOLT-4 leukemia 98.4%
